In PubChem BioAssay (NCATS):
Results filed as inconclusive are left out. Entries that show only a call come without a potency. The source made the active and inactive calls. Calls come from the whole dose curve; as a rule, active = well fitted cell-killing curve with a large enough effect; inconclusive = small, poorly fitted or top-dose-only effect, or effect the other way; inactive = flat fitted curve, though single readings scatter.

Assay: qHTS assay for cell viability of the p53RE-bla HCT-116 cell line (AID 743292); note: nearly all actives have a fitted effect of over 55% in size
Conditions: p53RE-bla HCT-116 viability, ATP luminescence, 16 h; series mostly up to 95 µM
Description: U.S. Tox21 Program National Center for Advancing Translational Sciences [NCATS] NIH Chemical Genomics Center [NCGC] U.S. Environmental Protection Agency [EPA] National Institutes of Environmental Health Sciences [NIEHS] National Toxicology Program [NTP] U.S. Food and Drug Administration [FDA] Tox21 Assay Overview: The CellTiter-Glo Luminescent Cell Viability Assay (Promega, Madison, WI) is a homogeneous method to determine the number of viable cells in culture based on quantitation of the ATP present, which signals the presence of metabolically active cells. This cell viability assay was used to screen environmental chemicals in the CellSensor p53RE-bla HCT-116 cell line (Invitrogen).
Tox21 Assay Protocol Summary: Cell viability after compound treatment was measured using a luciferase-coupled ATP quantitation assay (CellTiter-Glo viability assay, Promega, Madison, WI) in CellSensor p53RE-bla HCT-116 cell line (Invitrogen). Total intracellular ATP content corresponds to the number of metabolically competent cells after compound treatment. The cells were dispensed at 4,000 cells/5 uL/well in 1,536-well white/solid bottom assay plates using a Flying Reagent Dispenser (Aurora Discovery, San Diego, CA). The cells were incubated for 5 h at 37 C, followed by the addition of 23 nL of compounds dissolved in DMSO, positive controls or DMSO only using a pintool work station (Kalypsys, San Diego, CA). The assay plates were incubated for 16 h at 37 C, followed by the addition of 5 uL/well of CellTiter-Glo reagent. After 30 min incubation at room temperature, the luminescence intensity of the plates was measured using a ViewLux plate reader (PerkinElmer, Shelton, CT).
Potency is the fitted concentration of half-maximal effect.

Which Potency does the source give for `CC(C)N1C(=O)c2ccccc2NS1(=O)=O` here?
The Potency was “inactive”.

Which Potency does the source give for `ClC(Cl)=C(c1ccc(Cl)cc1)c1ccc(Cl)cc1` here?
The Potency was “inactive”.

Which Potency does the source give for `BrCCBr` here?
The Potency was “inactive”.

Which Potency does the source give for `COC1=CC(=O)OC(CCc2ccccc2)C1` (stereo not given) here?
The Potency was “inactive”.

Which Potency does the source give for `CCCSC(=O)Cl` here?
The Potency was “inactive”.

With `Brc1ccc(Oc2cc(Br)c(Br)cc2Br)c(Br)c1` as the compound, how does the Potency read?
Its Potency is “inactive”.

With `CCCCOC(=O)c1ccccc1C(=O)OCCCC` as the compound, how does the Potency read?
Its Potency is “inactive”.

For `CC(C)(OO)c1ccccc1`, which Potency is on record?
The Potency was “inactive”.

Which Potency does the source give for `ClC(Cl)=C(Cl)Cl` here?
The Potency was “inactive”.

For `CC(COc1ccc(Oc2ccccc2)cc1)Oc1ccccn1` (stereo not given), which Potency is on record?
The Potency was “inactive”.

For `COc1ccc(N)cc1`, which Potency is on record?
The Potency was “inactive”.

For `C[C@H]1CCCC(=O)CCC/C=C/c2cc(O)cc(O)c2C(=O)O1`, which Potency is on record?
The Potency was “inactive”.

Which Potency does the source give for `O=NN(CCO)CCO` here?
The Potency was “inactive”.

Which Potency does the source give for `Clc1cc(Cl)c(-c2cc(Cl)c(Cl)cc2Cl)cc1Cl` here?
Its Potency is 44.7 µM (active).

Which Potency does the source give for `Oc1ccc(Cl)cc1Cl` here?
Its Potency is “inactive”.

Which Potency does the source give for `Cc1ccc([N+](=O)[O-])cc1C` here?
Its Potency is “inactive”.

For `ClC(Cl)(Cl)c1ccccc1`, which Potency is on record?
The Potency was “inactive”.

For `COC1=CC(=O)O[C@@H](/C=C/c2ccc3c(c2)OCO3)C1`, which Potency is on record?
The Potency was “inactive”.

Which Potency does the source give for `O=S1OCC2C(CO1)C1(Cl)C(Cl)=C(Cl)C2(Cl)C1(Cl)Cl` (stereo not given) here?
The Potency was “inactive”.

Which Potency does the source give for `ClC(Cl)=C(Cl)C(Cl)=C(Cl)Cl` here?
The Potency was “inactive”.

Which Potency does the source give for `c1ccc(N=Nc2ccccc2)cc1` here?
The Potency was “inactive”.

For `c1ccc2c(c1)CCCC2`, which Potency is on record?
The Potency was “inactive”.

For `C[C@]12CC[C@H]3[C@@H](CCC4=CC(=O)CC[C@@]43C)[C@@H]1CC[C@@H]2O`, which Potency is on record?
Its Potency is “inactive”.

With `O=C(Cl)C(Cl)(Cl)Cl` as the compound, how does the Potency read?
The Potency was “inactive”.

For `O=C=NC1CCCCC1`, which Potency is on record?
Its Potency is “inactive”.

Which Potency does the source give for `N#Cc1c(Cl)cccc1Cl` here?
The Potency was “inactive”.

Which Potency does the source give for `O=C(O)C1C2CCC(O2)C1C(=O)O` (stereo not given) here?
The Potency was “inactive”.

With `CC(C)OC(=O)Nc1cccc(Cl)c1` as the compound, how does the Potency read?
Its Potency is “inactive”.

With `C=C(Cl)Cl` as the compound, how does the Potency read?
The Potency was “inactive”.

For `C=CC(C)=O`, which Potency is on record?
The Potency was “inactive”.

With `Cc1cccc([N+](=O)[O-])c1` as the compound, how does the Potency read?
The Potency was “inactive”.

For `CCCCCCCCCc1ccc(O)cc1`, which Potency is on record?
Its Potency is “inactive”.

For `Cc1ccc(O)c(C)c1`, which Potency is on record?
Its Potency is “inactive”.

Which Potency does the source give for `c1nc[nH]n1` here?
Its Potency is “inactive”.

With `CNC(=O)Oc1ccccc1OC(C)C` as the compound, how does the Potency read?
The Potency was “inactive”.

Which Potency does the source give for `Cc1ccc2ccccc2c1` here?
Its Potency is “inactive”.

Which Potency does the source give for `Brc1ccccc1` here?
The Potency was “inactive”.

For `N#CCCCl`, which Potency is on record?
The Potency was “inactive”.

With `CC(C)(C)C(=O)C(Oc1ccc(Cl)cc1)n1cncn1` (stereo not given) as the compound, how does the Potency read?
Its Potency is “inactive”.

Which Potency does the source give for `Nc1ccccc1Cl` here?
Its Potency is “inactive”.
